From PubChem BioAssay
An excerpt weighted towards active compounds, which were near 10% of everything screened.
ALDH1A1 block – inhibitors of human aldehyde dehydrogenase 1A1 | Purified ALDH1A1, NADH fluorescence, propionaldehyde substrate | Potency, µM (top dose mostly 75.3 µM), for the others: top-dose activity, negative = inhibition, hits mostly inhibitors | 220,000 tested, 7.3% active | P00352;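 further: potency means the concentration at half of the fitted maximal effect; plate controls were no enzyme wells and a reference inhibitor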
Target sequence (P00352 whole entry, looked up): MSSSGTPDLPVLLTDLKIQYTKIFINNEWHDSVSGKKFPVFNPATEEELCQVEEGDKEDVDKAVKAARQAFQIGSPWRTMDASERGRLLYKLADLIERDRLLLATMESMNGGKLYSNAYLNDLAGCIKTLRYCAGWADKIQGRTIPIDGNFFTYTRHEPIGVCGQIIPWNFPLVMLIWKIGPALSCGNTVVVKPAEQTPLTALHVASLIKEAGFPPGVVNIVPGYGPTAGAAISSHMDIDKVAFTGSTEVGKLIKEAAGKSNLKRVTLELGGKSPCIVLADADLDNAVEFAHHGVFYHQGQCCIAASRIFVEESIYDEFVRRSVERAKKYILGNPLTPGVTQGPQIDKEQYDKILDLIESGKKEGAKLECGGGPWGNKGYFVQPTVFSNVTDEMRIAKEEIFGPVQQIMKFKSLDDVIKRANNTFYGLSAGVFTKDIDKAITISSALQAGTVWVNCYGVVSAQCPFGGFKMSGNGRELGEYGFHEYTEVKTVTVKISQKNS
12-hLO inh – 12-hLO (ALOX12) enzyme inhibition | purified 12-hLO, xylenol orange hydroperoxide absorbance | Potency, µM (top dose mostly 57.1 µM), for inactives: at the top dose activity change, negative = inhibition, most hits filed as inhibitors | 150,000 tested, 0.12% active; active means well fitted inhibition curve with a large enough effect; inconclusive means small, poorly fitted or top-dose-only effect; further: potency means the concentration at half of the fitted maximal effect; nearly all actives have a fitted effect of over 55% in size
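Purified human 12hLO (150 nM), preincubated 15 min with compound, then 40 uM arachidonic acid for 30 min, room temperature, Hepes pH 7.0 with 0.01% Triton X-100. Hydroperoxide detected by ferrous iron/xylenol orange; 573/405 nm absorbance ratio gives reaction progress.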
PNC assembly inh – perinucleolar compartment assembly inhibition; AID 2417; 140,000 tested, 3.1% active; activity change (PNC), negative = inhibition, % at 10 µM; PC3M PTB-GFP, PNC prevalence imaging, 16 h; hits give low values;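 active means readout at or below -70, meaning at least 70% loss of cells showing the perinucleolar compartment, a nuclear body marking cancer cells; inconclusive means readout between -30 and a set limit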;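 further: plate controls were DMSO wells for no effect and camptothecin positive control wells for full effect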
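Compounds are pinned in duplicate onto adhered PC3M cells stably expressing GFP-tagged PTB and incubated 16 h at 37 C. Cells are then fixed, nuclei stained with Hoechst, and PNC-positive cells counted.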
HPGD inh – inhibitors of human 15-hydroxyprostaglandin dehydrogenase (HPGD). AID 894. Potency, µM, without a hit: at the top dose activity change, negative = inhibition, usual class: inhibitors. P15428. 150,000 tested, 4.3% active. purified HPGD, NADH fluorescence kinetic, PGE2 substrate; further: potency means the concentration at half of the fitted maximal effect
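NADH formation kinetics: reaction with 30 uM PGE2 and 1 mM NAD+ (final), 20 nM enzyme, Tris-HCl pH 8 with Tween 20, after 15 min compound preincubation at room temperature. Fluorescence change, last versus first of five reads.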
LMNA splice mod – LMNA splicing modulation. 200,000 tested, 0.01% active. Potency, µM (doses to about 46.1 µM), for the others: at the highest dose ratio change, negative = inhibition, hits mostly inhibitors. HeLa LMNA splicing GFP/RFP minigene ratio, 48 h. AID 1487; active means well fitted inhibition curve with a large enough effect in the signal ratio, with a control signal flat, not every such curve was filed as active; inconclusive means small, poorly fitted or top-dose-only effect, or effect the other way, or a change in a side signal; the % refers to the signal ratio; further: potency means the concentration at half of the fitted maximal effect
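Read-out is the ratio of GFP to DsRed2 object intensity, acquired by 488 nm laser-scanning cytometry on HeLa lamin A-EGFP minigene reporter cells. Compound incubation 48 hrs at 37 °C in Opti-MEM with 2% FBS; DMSO 0.5% final.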
Active calls of the source: *; [ ] = remark or other dose. Unless noted, the call rests on the fitted dose curve; in most records, active means well fitted inhibition curve with a large enough effect (not every such curve was filed as active); inconclusive means small, poorly fitted or top-dose-only effect, or another doubt; inactive means no such curve, though single readings can be large or run the other way. Unless noted, on the % scale 0 is the no-effect control and ±100 the full control effect.

Results for CCC1CCCCN1C(=O)c1cc(-c2ccc(Cl)c(Cl)c2)on1 (configuration not stated) ?
ALDH1A1 block: -1%; 12-hLO inh: -3%; PNC assembly inh: -20; HPGD inh: 4.5µM*; LMNA splice mod: inconclusive

Results for COc1ccccc1Cc1nc(-c2ccncc2)no1 ?
ALDH1A1 block: 1%; LMNA splice mod: 0%[46 µM]

What do the screens show for `COc1ccccc1C(=O)NCc1ccc2c(c1)OCO2`?
ALDH1A1 block: -1%; 12-hLO inh: -6%; PNC assembly inh: inconclusive; HPGD inh: 14µM*; LMNA splice mod: 10%

What do the screens show for `Cc1ccc(S(=O)(=O)NCCC(=O)OCn2nnc3ccccc3c2=O)cc1`?
ALDH1A1 block: 28µM*; 12-hLO inh: -2%; PNC assembly inh: 9; HPGD inh: -10%; LMNA splice mod: 12%

How did COc1ccccc1N1C(=O)CSC1=NC(=O)c1ccccc1 do in these assays?
ALDH1A1 block: -2%

What do the screens show for `c1ccc2sc(N3CCOCC3)nc2c1`?
ALDH1A1 block: 15%; 12-hLO inh: 2%; PNC assembly inh: 24; HPGD inh: -8%; LMNA splice mod: 9%

How did O=C(CCN1C(=O)c2ccc([N+](=O)[O-])cc2C1=O)Nc1cccc(O)c1 do in these assays?
ALDH1A1 block: 13%; 12-hLO inh: 0%; PNC assembly inh: inconclusive; HPGD inh: -4%; LMNA splice mod: -8%

How did CCCN(CCC)S(=O)(=O)c1cccc(C(=O)Nc2ccc3c(c2)OCO3)c1 do in these assays?
ALDH1A1 block: 3.2µM*; 12-hLO inh: -7%; PNC assembly inh: 28; HPGD inh: -16%; LMNA splice mod: 5%

How did NC(N)=NS(=O)(=O)c1ccc(NC(=S)NC(=O)c2ccc(Br)cc2)cc1 do in these assays?
ALDH1A1 block: 10µM*

Results for O=C(c1cnc(N2CCOCC2)c2ccccc12)N1CCN(c2ccccc2)CC1 ?
LMNA splice mod: 4%[46 µM]

What do the screens show for `Cc1ccc(N2C(=O)C3C(C2=O)N2CCCN2C3c2ccccc2)cc1C` (configuration not stated)?
ALDH1A1 block: -4%; LMNA splice mod: 2%[46 µM]

What do the screens show for `Cc1cc(NS(=O)(=O)c2ccc(NC(=O)/C=C/c3ccc(C)o3)cc2)nc(C)n1`?
ALDH1A1 block: 3.5µM*

How did S=c1[nH]c2ccccc2s1 do in these assays?
ALDH1A1 block: 11µM*; 12-hLO inh: -4%[0.00818 µM]; HPGD inh: 25µM*

How did COCc1cc(C)nc(SCC[N+](C)(C)CC(=O)Nc2ccccc2)c1C#N do in these assays?
ALDH1A1 block: -11%; LMNA splice mod: 25%[9.22 µM]

Results for Cc1cccc(C)c1OCC(=O)N/N=C/C=C/c1ccco1 ?
ALDH1A1 block: 13µM*; LMNA splice mod: inconclusive

Results for CC(=O)Oc1cccc(N2C(=O)C3CC=CCC3C2=O)c1 (configuration not stated) ?
ALDH1A1 block: 4%; 12-hLO inh: -3%; PNC assembly inh: inconclusive; HPGD inh: -3%; LMNA splice mod: -3%

How did Cc1ccc(-c2c[nH]c(=S)n2-c2ccccc2)cc1 do in these assays?
ALDH1A1 block: 1µM*; LMNA splice mod: 15%[46 µM]

Results for COc1cccc(Nc2ncc3nc(-c4ccc(F)cc4)c(=O)n(CCC#N)c3n2)c1 ?
ALDH1A1 block: 2%; 12-hLO inh: -5%; HPGD inh: -9%

How did Cc1ccc(C)c(N2CCN(S(=O)(=O)c3c(C(=O)N4CCC(C)CC4)c(C)n(C)c3C)CC2)c1 do in these assays?
LMNA splice mod: -4%[46 µM]

Results for CCCCCCCC1=Cc2ccc(F)cc2C(C(C(C)=O)C(=O)OC)N1C(=O)OC (configuration not stated) ?
ALDH1A1 block: 14%; 12-hLO inh: -4%[11.4 µM]; HPGD inh: -5%; LMNA splice mod: 6%[9.22 µM]

How did Fc1cccc(Cl)c1CSc1nnnn1-c1ccc2c(c1)OCO2 do in these assays?
ALDH1A1 block: 14µM*; 12-hLO inh: -11%; PNC assembly inh: 48; HPGD inh: -16%; LMNA splice mod: inconclusive

What do the screens show for `CCn1c(SCC(=O)N(C)c2c(N)n(Cc3ccccc3)c(=O)[nH]c2=O)nc2ccccc21`?
ALDH1A1 block: -9%

How did CN1/C(=C/C(=S)NC(=O)C2(C)CC2(Cl)Cl)C(C)(C)c2ccccc21 (configuration not stated) do in these assays?
ALDH1A1 block: 4µM*; LMNA splice mod: inconclusive

What do the screens show for `O=Cc1ccc(OC2C=CC(C#Cc3ccccc3)OC2CO)cc1` (configuration not stated)?
ALDH1A1 block: -14%[13.5 µM]

What do the screens show for `N/C(CN1CCCC1=O)=N\O`?
ALDH1A1 block: 8%; 12-hLO inh: 3%; PNC assembly inh: 29; HPGD inh: -8%; LMNA splice mod: 0%

What do the screens show for `CN(CCNC(=O)c1cn(C)c2ccc(S(=O)(=O)N(C)C)cc2c1=O)CCc1ccccc1`?
ALDH1A1 block: 20%; 12-hLO inh: 1%; PNC assembly inh: -22; HPGD inh: -5%; LMNA splice mod: -8%

How did O=C(CSc1nnc(-c2ccccn2)n1Cc1ccco1)c1ccc(Cl)cc1 do in these assays?
ALDH1A1 block: 20µM*; 12-hLO inh: -27%; PNC assembly inh: 26; HPGD inh: inconclusive; LMNA splice mod: inconclusive

How did O=C(Nc1ccccc1C(F)(F)F)c1ccc(F)c(S(=O)(=O)N2CCc3ccccc3C2)c1 do in these assays?
LMNA splice mod: -9%[46 µM]

Results for Cc1ccc(/C=C/C(=O)NCc2cccs2)o1 ?
ALDH1A1 block: 4µM*

How did O=c1c2c(nc3nc(NCc4ccccc4Cl)[nH]n13)CCC2 do in these assays?
ALDH1A1 block: 2%; LMNA splice mod: -6%[9.22 µM]

What do the screens show for `Cc1cc(C(=O)Oc2ccccc2C(=O)O)c(C)o1`?
ALDH1A1 block: 2%; 12-hLO inh: -4%; PNC assembly inh: -100*; HPGD inh: -5%; LMNA splice mod: 21%

Results for CCCCn1c(SCC(=O)N2CCOCC2)nnc1-c1ccoc1C ?
ALDH1A1 block: -5%; 12-hLO inh: -2%; PNC assembly inh: -100*; HPGD inh: -5%; LMNA splice mod: -5%

How did COc1ccc(NC(=O)N2CC[C@@]3(CCCNC3)C2)cc1 do in these assays?
ALDH1A1 block: 14µM*; 12-hLO inh: -2%; HPGD inh: -4%

How did C=C1CSc2nc(=O)c3c4c(sc3n21)CCC4 do in these assays?
ALDH1A1 block: 6%; 12-hLO inh: -1%; PNC assembly inh: 7; HPGD inh: 14µM*; LMNA splice mod: 12%

How did Oc1c(Cl)cc(Cl)cc1/C=N/c1nccs1 do in these assays?
ALDH1A1 block: 14µM*; 12-hLO inh: -23%; PNC assembly inh: 2; HPGD inh: -23%; LMNA splice mod: -9%

What do the screens show for `O=C(c1ccc(F)cc1)N1CCCCC(Sc2nnnn2-c2ccccc2)C1=O` (configuration not stated)?
ALDH1A1 block: 4.5µM*; 12-hLO inh: -3%; PNC assembly inh: inconclusive; HPGD inh: -17%; LMNA splice mod: -3%
